Results filed as inconclusive are left out. Entries that show only a call come without a potency. Values without a mark were called inactive. The source made the active and inactive calls. The call rests on the fitted dose curve; in most records, active means well fitted inhibition curve with a large enough effect; inconclusive means small, poorly fitted or top-dose-only effect; inactive means no such curve, though single readings can be large or run the other way.
System: Zika virus NS2B-NS3 protease (unlinked complex)
Test: Primary screen GU Rhodamine qHTS for Zika virus inhibitors: Unlinked NS2B-NS3 protease assay (AID 1347159); further: nearly all actives have a fitted effect of over 60% in size
In short: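 Percent inhibition derives from the 15-min fluorescence change (ex 480, em 540 nm), normalized to no-enzyme and no-inhibitor wells. Reactions contained 25 nM NS2B-NS3 complex and 1.5 microM substrate in 10 mM Tris-HCl pH 8.0.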
Potency means the concentration at half of the fitted maximal effect.

SMILES	Potency	activity change, negative = inhibition
CC(C)=CCC/C(C)=C/Cc1ccc(O)c(C2OC(=O)c3cc(C(=O)O)cc(O)c32)c1O (stereo not given)	2.24 µM (active)	
Cc1c(C(=O)N2CCOc3ccc(-c4ccc(N)nc4)cc3C2)ccc(S(C)(=O)=O)c1F	inactive	
CC(NC(=O)C(O)C(C)C)C(=O)NC1C(=O)N(C)CCc2ccccc21 (stereo not given)	inactive	
CC(C)CCC1(O)C(=O)C(C)(C)C(O[C@@H]2O[C@H](CO)[C@@H](O)[C@H](O)[C@H]2O)C(C)(C)C1O (stereo not given in full)	35.5 µM (active)	
CC1CCN(C(=O)CC#N)CC1N(C)c1ncnc2[nH]ccc12 (stereo not given)	inactive	
C[C@@H]1O[C@@H](O[C@H]2[C@H](O[C@H]3CC[C@@]4(C)C(CC[C@]5(C)C4CC=C4[C@@H]6CC(C)(C)CC[C@]6(C(=O)O[C@@H]6OC[C@H](O)[C@H](O)[C@H]6O[C@@H]6O[C@@H](C)[C@H](O[C@@H]7O[C@H](CO)[C@@H](O)[C@H](O)[C@H]7O)[C@H](O)[C@H]6O)[C@H](O)C[C@]45C)C3(C)C)O[C@H](CO)[C@@H](O[C@@H]3OC[C@@H](O)[C@H](O)[C@H]3O)[C@@H]2O)[C@H](O)[C@H](O)[C@H]1O (stereo not given in full)		-6.95% [at 19.1 µM]
CCOCc1nc2c(N)nc3ccccc3c2n1CC(C)(C)O	inactive	
COc1cc(N2CCC(N3CCN(C)CC3)CC2)ccc1Nc1ncc(Cl)c(-c2c[nH]c3ccccc23)n1	inactive	
c1cc(OCCCN2CCCCC2)ccc1CN1CCCCC1	inactive	
Cc1cc(C(=O)Nc2cccc(C(=O)Nc3cccc(C(F)(F)F)c3)c2)on1	inactive	

From PubChem BioAssay (NCATS)
